Read-out in experiment [1]: TIMP metallopeptidase inhibitor 1 (TIMP1), TIMP1 (gene 7076)
Kind of experiment: BSK_hDFCGF_TIMP1: BioMAP Diversity Plus: hDFCGF Assay for TIMP metallopeptidase inhibitor 1 (TIMP1) Biomarker Activity (AID 2283062). Particulars: primary human foreskin fibroblasts; actives raise or lower the signal. The method, boiled down: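 Bidirectional curve fitting against DMSO baseline yielded this endpoint, based on ELISA detection of TIMP-1 in primary human foreskin fibroblasts exposed to compound for 24 h.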

Read-out in experiment [2]: Matrix Metallopeptidase 1 (MMP1), MMP1 (gene 4312)
Kind of experiment: BSK_hDFCGF_MMP1: BioMAP Diversity Plus: hDFCGF Assay for Matrix Metallopeptidase 1 (MMP1) Biomarker Activity (AID 2283064). Particulars: primary human foreskin fibroblasts; actives raise or lower the signal. The method, boiled down:
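ELISA read-out of MMP1 from human foreskin fibroblasts (primary skin cells), 24 h post-dose. Gain or loss of signal was fitted bidirectionally versus DMSO negative control; cytotoxicity was checked by SRB in parallel cultures.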

Read-out in experiment [3]: Vascular cell adhesion molecule 1 (VCAM1), VCAM1 (gene 7412)
Description: BSK_hDFCGF_VCAM1: BioMAP Diversity Plus: hDFCGF Assay for Vascular cell adhesion molecule 1 (VCAM1) Biomarker Activity (AID 2283065). Particulars: primary human foreskin fibroblasts; actives raise or lower the signal. Summed up:
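Measured after 24 h chemical treatment of primary human skin fibroblasts, VCAM-1 was detected by ELISA and concentration-response analysed in both directions versus DMSO vehicle.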

Read-out in experiment [4]: Plasminogen activator inhibitor-1 (PAI1), SERPINE1 (gene 5054)
Description: BSK_hDFCGF_PAI1: BioMAP Diversity Plus: hDFCGF Assay for Plasminogen activator inhibitor-1 (PAI1) Biomarker Activity (AID 2283066). The following applies: primary human foreskin fibroblasts; actives raise or lower the signal. The method, boiled down: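 PAI-1 levels in human dermal foreskin fibroblasts were quantified by ELISA 24 h after dosing, with gain or loss analysed against DMSO. Overt cytotoxicity was checked by sulforhodamine B total-protein staining in parallel cultures.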

Read-out in experiment [5]: Intercellular Adhesion Molecule 1 (ICAM1), ICAM1 (gene 3383)
Description: BSK_KF3CT_ICAM1: BioMAP Diversity Plus: KF3CT Assay for Intercellular Adhesion Molecule 1 (ICAM1) Biomarker Activity (AID 2283067). The following applies: primary human keratinocytes with fibroblasts; actives raise or lower the signal. The method, boiled down: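 Bidirectional curve fitting against a DMSO baseline was applied to ICAM-1 ELISA signal from primary human skin co-cultures harvested 24 h after treatment, with SRB staining of parallel wells for overt cytotoxicity.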

Read-out in experiment [6]: Interferon-gamma inducible Protein 10 (IP10), CXCL10 (gene 3627)
Kind of experiment: BSK_KF3CT_IP10: BioMAP Diversity Plus: KF3CT Assay for Interferon-gamma inducible Protein 10 (IP10) Biomarker Activity (AID 2283068). Particulars: primary human keratinocytes with fibroblasts; actives raise or lower the signal. The method, boiled down: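 In a primary skin co-culture of keratinocytes and fibroblasts, IP-10 is quantified by ELISA at 24 h after dosing. SRB staining of parallel wells monitors overt toxicity. Curves are fitted both directions against DMSO.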

Experiment [7] can be described thus: BSK_KF3CT_SRB: Viability Assessment in the BioMAP Diversity Plus: KF3CT Assay (AID 2283069).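 Note: read 24 h after compound addition.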 The following applies: primary human keratinocytes with fibroblasts. The method, boiled down:
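SRB read-out at 560 nm (0.1% stain, TCA-fixed cells) gauges overt cytotoxicity in a human skin keratinocyte–fibroblast co-culture 24 h post-dosing. Signal change was fitted bidirectionally relative to DMSO control.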

Read-out in experiment [8]: Interleukin-1 alpha (IL1a), IL1A (gene 3552)
Description: BSK_KF3CT_IL1a: BioMAP Diversity Plus: KF3CT Assay for Interleukin-1 alpha (IL1a) Biomarker Activity (AID 2283070). The following applies: primary human keratinocytes with fibroblasts; actives raise or lower the signal. The method, boiled down:
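Primary skin co-culture (keratinocytes, foreskin fibroblasts), 24 h exposure; ELISA for IL-1a; bidirectional curve fit vs DMSO.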

Read-out in experiment [9]: TIMP metallopeptidase inhibitor 2 (TIMP2), TIMP2 (gene 7077)
Kind of experiment: BSK_KF3CT_TIMP2: BioMAP Diversity Plus: KF3CT Assay for TIMP metallopeptidase inhibitor 2 (TIMP2) Biomarker Activity (AID 2283071). The following applies: primary human keratinocytes with fibroblasts; actives raise or lower the signal. The method, boiled down:
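TIMP-2 measured by ELISA at 24 h in human keratinocyte/fibroblast primary co-cultures exposed to chemicals. Both increases and decreases were fitted against DMSO. Parallel cultures were stained with SRB for total protein as an overt-cytotoxicity check.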

Read-out in experiment [10]: Transforming growth factor beta 1 (TGFb1), TGFB1 (gene 7040)
Kind of experiment: BSK_KF3CT_TGFb1: BioMAP Diversity Plus: KF3CT Assay for Transforming growth factor beta 1 (TGFb1) Biomarker Activity (AID 2283072). Particulars: primary human keratinocytes with fibroblasts; actives raise or lower the signal. Summed up: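 ELISA quantifies TGF-b1 at 24 h post-dose in a primary human skin co-culture of keratinocytes and fibroblasts, with gain or loss judged against DMSO. Parallel SRB total-protein staining flags overt cytotoxicity.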

Read-out in experiment [11]: C-C motif chemokine 2 (Homo sapiens) (UniProt P13500)
Kind of experiment: BSK_KF3CT_MCP1: BioMAP Diversity Plus: KF3CT Assay for Monocyte Chemoattractant Protein 1 (MCP1/CCL2) Biomarker Activity (AID 2283073). The following applies: primary human keratinocytes with fibroblasts; actives raise or lower the signal. The method, boiled down:
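Biomarker MCP-1 is measured by ELISA in primary human keratinocytes co-cultured with foreskin fibroblasts, 24 h after chemical treatment; DMSO serves as the negative control and activity baseline.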

Read-out in experiment [12]: Matrix Metallopeptidase 9 (MMP9), MMP9 (gene 4318)
Kind of experiment: BSK_KF3CT_MMP9: BioMAP Diversity Plus: KF3CT Assay for Matrix Metallopeptidase 9 (MMP9) Biomarker Activity (AID 2283074). Particulars: primary human keratinocytes with fibroblasts; actives raise or lower the signal. Summed up: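 ELISA read-out of MMP-9 at 24 h post-dosing in a co-culture of human skin keratinocytes and foreskin fibroblasts. Gain or loss of signal was fitted in both directions against DMSO.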

Read-out in experiment [13]: urokinase plasminogen activator (uPA), PLAU (gene 5328)
Kind of experiment: BSK_KF3CT_uPA: BioMAP Diversity Plus: KF3CT Assay for urokinase plasminogen activator (uPA) Biomarker Activity (AID 2283075). The following applies: primary human keratinocytes with fibroblasts; actives raise or lower the signal. Summed up: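 Skin co-culture (keratinocytes + foreskin fibroblasts), human primary; 24 h post-dose; uPA by ELISA; gain/loss fit vs DMSO baseline.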

Read-out in another experiment: CD40, CD40 (gene 958)
Kind of experiment: BSK_LPS_CD40: BioMAP Diversity Plus: LPS Assay for CD40 Biomarker Activity (AID 2283076). The following applies: primary human HUVEC with PBMC; actives raise or lower the signal. The method, boiled down:
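Using a multiplexed primary human co-culture (umbilical vein endothelium plus PBMC), CD40 was read by ELISA 24 h after dosing, with cytotoxicity tracked by sulforhodamine B staining of parallel cultures and activity fitted bidirectionally versus DMSO.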

Read-out in experiment [14]: E-selectin (Homo sapiens) (UniProt P16581)
Kind of experiment: BSK_LPS_Eselectin: BioMAP Diversity Plus: LPS Assay for Eselectin Biomarker Activity (AID 2283077). The following applies: primary human HUVEC with PBMC; actives raise or lower the signal. Summed up: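 Dose chemical onto LPS-driven HUVEC/PBMC co-culture; after 24 h, run ELISA for E-selectin; fit up- and down-going responses relative to DMSO control.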

Read-out in experiment [15]: Interleukin-1 alpha (IL1a), IL1A (gene 3552)
Description: BSK_LPS_IL1a: BioMAP Diversity Plus: LPS Assay for Interleukin-1 alpha (IL1a) Biomarker Activity (AID 2283080). Particulars: primary human HUVEC with PBMC; actives raise or lower the signal. Summed up:
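Primary human HUVEC and PBMC co-culture stimulated with LPS is dosed and harvested at 24 h. Both increases and decreases in ELISA-measured IL-1a are scored relative to DMSO.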

Read-out in experiment [16]: Monocyte Chemoattractant Protein-1 (MCP1), CCL2 (gene 6347)
Description: BSK_LPS_MCP1: BioMAP Diversity Plus: LPS Assay for Monocyte Chemoattractant Protein-1 (MCP1) Biomarker Activity (AID 2283081).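 For AC50: secreted MCP-1 protein quantified by ELISA in culture supernatant.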 Particulars: primary human HUVEC with PBMC; actives raise or lower the signal. Summed up:
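Values derive from bidirectional fitting against DMSO of ELISA-measured MCP-1 in a human primary endothelial and mononuclear cell co-culture, 24 h after chemical addition under LPS activation.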

Read-out in experiment [17]: Monokine induced gamma interferon (MIG), CXCL9 (gene 4283)
Description: BSK_hDFCGF_MIG: BioMAP Diversity Plus: hDFCGF Assay for Monokine induced gamma interferon (MIG) Biomarker Activity (AID 2283063). The following applies: primary human foreskin fibroblasts; actives raise or lower the signal. The method, boiled down: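 Endpoint derived by bidirectional fitting relative to DMSO; MIG quantified via ELISA in primary human foreskin fibroblasts harvested 24 h after dosing.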

Read-out in experiment [18]: Interleukin-8 (IL8), CXCL8 (gene 3576)
Description: BSK_LPS_IL8: BioMAP Diversity Plus: LPS Assay for Interleukin-8 (IL8) Biomarker Activity (AID 2283078). Particulars: primary human HUVEC with PBMC; actives raise or lower the signal. Summed up:
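In this LPS system, chemical-treated human umbilical vein endothelium/PBMC co-cultures were harvested at 24 h for IL-8 ELISA.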

Experiment [19] can be described thus: BSK_LPS_SRB: Viability Assessment in the BioMAP Diversity Plus: LPS Assay (AID 2283079).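 Note: total protein by sulforhodamine B absorbance as a cytotoxicity measure; measured one day after compound addition.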 Particulars: primary human HUVEC with PBMC. The method, boiled down:
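Cytotoxicity endpoint in human endothelial–PBMC co-culture: 24 h exposure, then SRB (0.1%) staining, 560 nm read.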

SMILES strings stand for the structures. Active and inactive are the calls of the source. Rule for the calls: active = hit-call score of the fitted dose curve at least 0.9, where 1 is the maximum; inactive = score below 0.9.

Sequence of E-selectin (Homo sapiens) (P16581 whole entry, looked up): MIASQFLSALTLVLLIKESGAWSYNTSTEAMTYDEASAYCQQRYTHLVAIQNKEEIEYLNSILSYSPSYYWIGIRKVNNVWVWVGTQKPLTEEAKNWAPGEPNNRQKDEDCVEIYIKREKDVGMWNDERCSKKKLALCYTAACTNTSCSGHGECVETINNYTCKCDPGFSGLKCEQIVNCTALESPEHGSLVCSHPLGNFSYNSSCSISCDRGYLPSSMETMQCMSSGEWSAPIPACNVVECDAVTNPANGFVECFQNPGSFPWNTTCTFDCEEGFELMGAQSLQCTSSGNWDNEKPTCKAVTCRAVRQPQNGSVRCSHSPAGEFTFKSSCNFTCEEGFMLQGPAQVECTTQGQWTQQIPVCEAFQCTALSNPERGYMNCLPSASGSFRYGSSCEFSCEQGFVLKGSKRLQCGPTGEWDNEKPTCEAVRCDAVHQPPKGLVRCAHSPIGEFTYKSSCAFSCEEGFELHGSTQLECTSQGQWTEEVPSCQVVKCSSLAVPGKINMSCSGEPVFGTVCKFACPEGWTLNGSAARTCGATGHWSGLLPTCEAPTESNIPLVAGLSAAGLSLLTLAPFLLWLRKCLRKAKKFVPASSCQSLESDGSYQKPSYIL

In the case of `CN(C)C(=O)NC1(c2ccccc2)CCN(CC[C@@]2(c3ccc(F)c(F)c3)CN(C(=O)c3ccccc3)CCO2)CC1`, the result in [1], in [2], in experiment [3], in experiment [4], in experiment [5] and in experiment [6] was inactive. The result in experiment [7], in experiment [8], in experiment [9], in experiment [10], in experiment [11] and in experiment [12] was inactive. Besides, the outcome was “inactive” in [13]; “inactive” with CD40, CD40 (gene 958); “inactive” in [14]; “inactive” in experiment [15]; “inactive” in experiment [16].

`Nc1nc(=S)c2[nH]cnc2[nH]1`: the outcome in experiment [1], in experiment [17], in [4], in experiment [5], in [6] and in [7] was inactive. For the same compound, the result in experiment [8], in experiment [9], in experiment [10], in experiment [11], in [12] and in [13] was inactive. Moreover, the outcome was “inactive” with CD40, CD40 (gene 958); “inactive” in experiment [14]; “inactive” in [18]; “inactive” in experiment [15]; “inactive” in [16].

What is called AC50 is the concentration at which the activity in the assay is half-maximal. For the compound `CC(C)OC(=O)C(C)(C)Oc1ccc(C(=O)c2ccc(Cl)cc2)cc1`, the result in [1], in experiment [17], in experiment [3], in experiment [5], in experiment [8] and in experiment [9] was inactive. For the same compound, the outcome in experiment [10], in experiment [11], in experiment [12], in [13], in experiment [14] and in [15] was inactive. The AC50 in experiment [4] is 3.97 µM (active); in the experiment with CD40, CD40 (gene 958) it was 29.4 µM (active); in [18], 32 µM (active); in experiment [19] it was 27.8 µM (active); in [16] it was 29.7 µM (active).

For `Cc1cn([C@H]2C=C[C@@H](CO)O2)c(=O)[nH]c1=O`, the result in experiment [1], in experiment [17], in [3], in [4], in experiment [5] and in experiment [6] was inactive. The outcome was “inactive” in experiment [8]; “inactive” in experiment [10]; “inactive” in [12]; “inactive” in experiment [13]; “inactive” with CD40, CD40 (gene 958); “inactive” in experiment [14]. In addition, the outcome in experiment [15] and in [16] was inactive.

(Values after PubChem BioAssay (EPA / NIEHS).)
